Data as given in PubChem BioAssay AID2284155 (EPA ToxCast).
The source made the active and inactive calls. Rule for the calls: active = hit-call score of the fitted dose curve at least 0.9, where 1 is the maximum; inactive = score below 0.9.

biological target: human Muscarinic Acetylcholine Receptor M4 Antagonism, conducted at France lab site, CHRM4 (gene 1132) (UniProt P08173); experiment: ERF_FR_GPCR_hCHRM4: Eurofins (ERF) G Protein-Coupled Receptor (GPCR) Radioligand Binding LeadHunter Assay for human Muscarinic Acetylcholine Receptor M4 Antagonism, conducted at France lab site
Sequence (P08173 whole entry, looked up): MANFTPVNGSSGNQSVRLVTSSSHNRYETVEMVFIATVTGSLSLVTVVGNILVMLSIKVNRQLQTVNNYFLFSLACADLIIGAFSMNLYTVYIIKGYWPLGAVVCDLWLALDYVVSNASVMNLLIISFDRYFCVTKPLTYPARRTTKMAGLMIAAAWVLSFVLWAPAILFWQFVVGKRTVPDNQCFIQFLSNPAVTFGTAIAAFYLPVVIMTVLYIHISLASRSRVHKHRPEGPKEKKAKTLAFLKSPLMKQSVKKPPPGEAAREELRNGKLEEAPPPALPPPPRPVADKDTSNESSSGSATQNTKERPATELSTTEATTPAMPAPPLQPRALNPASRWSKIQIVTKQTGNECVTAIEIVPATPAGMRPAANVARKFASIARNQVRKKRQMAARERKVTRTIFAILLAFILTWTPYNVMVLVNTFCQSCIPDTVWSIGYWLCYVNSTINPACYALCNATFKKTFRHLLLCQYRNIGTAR
Description: ERF_FR_GPCR_hCHRM4 is a biochemical, single-readout assay that uses extracted gene-proteins in a cell-free assay. Measurements were taken 1 hour after chemical dosing in a 96-well plate. See M4 Human Acetylcholine (Muscarinic) GPCR Binding (Antagonist Radioligand) Assay, Cerep.ERF_FR_GPCR_hCHRM4 is an assay component calculated from the ERF_FR_GPCR_hCHRM4 assay. It is designed to measure radioligand binding using a type of binding reporter as detected by scintillation counting with radiometry technology.Data from the assay component ERF_FR_GPCR_hCHRM4 was analyzed at the assay endpoint, ERF_FR_GPCR_hCHRM4, in the positive analysis fitting direction relative to DMSO as the negative control and baseline of activity. Using a type of binding reporter, loss-of-signal activity can be used to understand changes in binding as they relate to gene CHRM4. To generalize the intended target to other relatable targets, this assay endpoint is annotated to the gpcr intended target family, where the subfamily is acetylcholine (Muscarinic).
Human cells are incubated for 60 minutes at room temprature with [3H]4-DAMP ligand (0.2 nM) and 4-Damp methiodide as control inhibitor.Test Sample Requirements: Minimum for 1) Screen: 60 ul of 10 mM stock -OR- 1 mg (pre-weighed) for 10 uM final testing. 2) Dose Response: 90 ul of 10 mM stock -OR- 1 mg (pre-weighed) for a top concentration at 10 uM.

Compound	AC50
O=C(/C=C/c1ccc(O)cc1)CC(=O)/C=C/c1ccc(O)cc1	9.09 µM (active)
